ChEMBL document CHEMBL3988442, “University of Dundee, Small-Polar-MMV Screening Library” (2021)
Screen size: about 69,000 compounds; about 420 (0.61%) showed an effect of 50% or more. This is one part of a sample in which strong results are shown more often than they occur.

Target: T1, Histidine--tRNA ligase (Leishmania infantum) (UniProt A4I591)
T1 sequence (whole entry): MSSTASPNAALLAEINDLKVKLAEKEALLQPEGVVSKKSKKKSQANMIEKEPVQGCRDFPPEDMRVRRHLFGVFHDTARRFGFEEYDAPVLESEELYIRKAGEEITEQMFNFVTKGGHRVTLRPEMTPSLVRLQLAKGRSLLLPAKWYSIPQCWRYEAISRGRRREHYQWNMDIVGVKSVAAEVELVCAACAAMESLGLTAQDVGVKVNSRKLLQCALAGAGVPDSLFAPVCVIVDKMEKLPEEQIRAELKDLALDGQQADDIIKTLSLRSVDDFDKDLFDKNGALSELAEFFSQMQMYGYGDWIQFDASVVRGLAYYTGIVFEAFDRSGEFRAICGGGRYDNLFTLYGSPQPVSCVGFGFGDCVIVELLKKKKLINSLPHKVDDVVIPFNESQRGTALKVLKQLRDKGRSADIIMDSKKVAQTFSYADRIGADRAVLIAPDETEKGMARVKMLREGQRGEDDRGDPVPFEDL
Test: Leishmania infantum Histidine tRNA synthetase (LdHisRS)
Type: functional
Set-up: scale not given: in the data most compounds retested in dose-response had high values
Details: 30 µM

Structure (SMILES) | Percent Effect
CC1Cc2cc(-c3cncn3CC(=O)NC(C)(C)C)ccc2N1C (stereo not drawn) | 31%
CC(C)NC(=O)c1nc2c(s1)CCCN2Cc1ccccc1 | 38.5%
CC(=O)Nc1ccc(CN(C)Cc2snnc2C)cc1 | 16.3%
Cc1nc(N)cc(N2CCCC(COc3cccc(F)c3)C2)n1 (stereo not drawn) | 24.1%
COCCOCCNc1cncc(Br)c1 | 45.5%
CC(C)(C)n1ncc2c1NC(=O)CC2c1ccc(C(=O)O)cc1 (stereo not drawn) | 26%
COCCN1C(=O)CO[C@H]2CN(Cc3cccc(OC)c3F)C[C@@H]21 | 8.25%
NC[C@H]1CC[C@H](C(NC(=O)c2cccc(F)c2)c2ccccn2)CC1 (stereo partly drawn) | 60%
CN(Cc1nccs1)c1nccc(N2CCN[C@H]3CS(=O)(=O)C[C@H]32)n1 | 14.5%
CC(=O)Nc1ccc2nc(-c3nccn3CCCN(C)C)ccc2c1 | 12.8%
Cc1cccc(CN2C[C@@H]3COC[C@]3(CNC(=O)C3CCC3)C2)c1 | 17.8%
CNc1nc2c(s1)C(c1ccc(F)cc1Cl)CC(=O)N2 (stereo not drawn) | 7.5%
Cc1nc(COC[C@]23COC[C@H]2CN(Cc2ccoc2)C3)cs1 | 22.6%
CCCN(C(=O)COC)c1nc2c(s1)CCc1c-2cnn1C | 80%
CCCOCC1CCN(C(=O)Cn2ncc(N3CCCC3)cc2=O)C1 (stereo not drawn) | -3.8%
COCC(=O)N1C[C@@H](OCc2cccnc2)[C@H]2OCCC[C@@H]21 | 14.6%
Cc1nn(C)c(=O)c2nn(-c3ccc(Cl)cc3)c(C)c12 | 5.5%
CCc1cnc(N2C[C@H](OCc3csc(C)n3)[C@H]3COC[C@H]32)nc1 | 20.7%
Cc1ccc(NC(=O)Nc2c(O)oc3ccccc3c2=O)cc1C | 16.1%
CN(C)S(=O)(=O)N1CC[C@]2(O)CCN(c3nccs3)C[C@@H]2C1 | 20%
Clc1ccc(C2(CNC3=NCCN3)CC2)cc1 | 18.6%
O=S(=O)(C1CC1)N1CCO[C@H]2[C@H](OCC3CC3)CC[C@@H]21 | 5.56%

Structure (SMILES) | Percent Effect
CS(=O)(=O)N1C[C@@H]2COC[C@]2(COCC(=O)N2CCCC2)C1 | 2.73%
COCc1cccc(NCc2cccnc2)c1 | 6.67%
COCCN(C(=O)c1ccccn1)c1nc2c(s1)CCc1c-2cnn1C | 101%
O=C(O)[C@]12CCCN(Cc3ccsc3)C[C@H]1CN(c1ncccn1)C2 | 10.5%
O=C(c1cccnc1)N1C[C@@H]2CC[C@H](C1)N(Cc1ccc(F)cc1Cl)C2 | 7.2%
CC(C)NC(=O)[C@H]1C[C@@H]2[C@@H](C1)OCCN2Cc1ccco1 | 5.56%
CNc1nc2c(s1)C(c1cccc(Cl)c1Cl)CC(=O)N2 (stereo not drawn) | 42.5%
Cc1ccc(-c2noc(CN3CCc4cncnc4C3)n2)cc1 | 25.7%
NCC1Cc2cc(-c3nccc(N4CCC(O)CC4)n3)cc(Cl)c2O1 (stereo not drawn) | 60%
Cc1cc(C)n(CCCn2cncc2-c2ccc3c(c2)CC(C)N3C)n1 (stereo not drawn) | 64.4%
COc1ccsc1C(=O)Nc1cc(Br)c(=O)n(C)c1 | 109%
O=C(c1ncccn1)N1C[C@@H]2COC[C@]2(c2nnc(C3CC3)o2)C1 | 20.6%
CS(=O)(=O)NC[C@@H]1OC[C@H]2CN(C(=O)c3ccc[nH]3)CC[C@H]21 | -383%
Cc1nc(COC[C@@]23CCC[C@@H]2CN(Cc2nccs2)C3)cs1 | 15.8%
COc1cccc(CN2C[C@@H]3CC[C@@](O)(c4ccccn4)[C@@H]3C2)c1OC | 0%
CC(NC(=O)N1CCC(c2ccccc2)CC1)c1nncn1C (stereo not drawn) | 13.8%
COC[C@@]12CC[C@@H](N3CCOCC3)C[C@H]1CCN(c1ncccc1Cl)C2 | 22.9%
CN1CCN(Cc2nnc(C3CCN(C4CCCCC4)CC3)n2C)CC1 | 13.2%
O=C(NCC1(O)CCC1)c1c(O)cc(F)cc1F | -2.17%
C(=C\c1ccc(CN2CCCC2)cn1)/c1ccccc1 | 22.6%
Cc1cccc(CN2C(=O)CO[C@@H]3CN(CCO)C[C@H]32)c1 | 15.4%
COCCCN1CCc2cncnc2C1 | 50.6%

Structure (SMILES) | Percent Effect
CN(C)C(=O)N1C[C@@H]2CC[C@H](C1)N(C(=O)c1c(Cl)cccc1Cl)C2 | 8.06%
Cc1cc(N2CCC(Cc3ccccc3)CC2)nc(-c2ccncc2)n1 | 62.5%
CCc1ccc(C(=O)O)cc1S(=O)(=O)Nc1ccc(=O)n(C)c1 | 21.4%
COCCN1C(=O)[C@H]2CC[C@@H]1CN(Cc1nnc(C3CC3)o1)C2 | -2.04%
O=C(C1CCOC1)N1CCC(OCc2ccccc2)CC1 (stereo not drawn) | 16.8%
Cc1cnc(N2C[C@H]3C[C@H](C(=O)N4CCN(C)CC4)N(C)[C@H]3C2)nc1 | 5.05%
COc1ccc(CC(=O)N(C)c2cccnc2N(C)C)c(Cl)c1 | 57.1%
CCCn1cc(NC(=O)c2cccc3cccnc23)ccc1=O | 75.9%
O=C(c1cnccn1)N1CCN2C[C@H](OCc3ccccc3F)C[C@H]2C1 | 1.37%
O=C(C1CCCC1)N1C[C@@H]2CCN(c3cccnc3)C[C@@H]2C1 | 14.7%
O=C(NCC1CCCO1)c1nc2c(s1)CCCN2CC1CC1 (stereo not drawn) | 29.2%
CCCN1C[C@H]2CC[C@@H]1CN(Cc1ccc(Cn3cccn3)cc1)C2 | 17.5%
O=S(=O)(c1cccs1)N1CC[C@H]2[C@H]1CCN2c1ncccn1 | 11.7%
COc1cccc(C2CC(=O)Nc3nc(N4CCOCC4)sc32)c1OC (stereo not drawn) | 111%
CCn1nc2c(cc1=O)CN(CCCN1CCCC1=O)CC2 | 30.7%
COC[C@@]12CCO[C@@H]1CCN(C(=O)Cc1cccc(F)c1)C2 | 19.4%
O=C(CC1CC1)N[C@@H]1CN(Cc2ccoc2)C[C@@H]2CCCO[C@@H]21 | -31.4%
COCc1nc(CN2CCOC(CNc3cccnn3)C2)cs1 (stereo not drawn) | 35.1%
O=C(c1ccccc1)N1C[C@@H]2CCCO[C@@H]2[C@H](N2CCOCC2)C1 | 17.5%
CN1CCCC[C@@H]2[C@H]1[C@@H](c1ccccc1)CCN2C(=O)c1cnccn1 | 25%
CN1[C@@H](C(=O)NCC2CC2)C[C@@H]2CN(Cc3ccco3)C[C@@H]21 | 17.1%
Cc1cc(CN2CCCC2)cc(Oc2ccc3c(c2)CC(CN)O3)c1 (stereo not drawn) | 12.5%

Structure (SMILES) | Percent Effect
Cc1noc(C[C@@H]2COC[C@H]3CN(S(=O)(=O)C4CC4)C[C@@H]23)n1 | 12.8%
O=C(NC[C@H]1CCCC[C@H]1O)c1cccc2[nH]c(-c3ccco3)nc12 | 29.7%
Cn1cc(NC(=O)N2CCC(Cc3ccccc3)CC2)ccc1=O | 101%
Cc1csc(NC(=O)CN2CCc3nn(C)c(=O)cc3C2)n1 | 24.2%
c1cncc(COCC2C[C@@H]3OCCN(Cc4cccnc4)[C@H]3C2)c1 (stereo partly drawn) | 28.3%
COC(=O)CC(C1=Cc2ccccc2OC1)c1oc(C)cc(=O)c1O (stereo not drawn) | 23.1%
COc1cccn(Cc2nnc(-c3cccc(F)c3)o2)c1=O | 91.8%
CN(C)C(=O)CN1CC[C@H]2CN(S(C)(=O)=O)C[C@@H]2C1=O | 15.5%
O=C1N(c2cccc(F)c2)Cc2nc(=O)n(Cc3ccc(Cl)cc3)n21 | 9.78%
Cc1ccc(NC(=O)Nc2c(O)oc3ccccc3c2=O)cc1 | 6.17%
Cn1cc(N2C(=O)C[C@@H]3[C@@H]2CCN3C(=O)c2ccco2)cn1 | 16%
CN(Cc1cccs1)C(=O)c1ccc(=O)n(C)c1 | 11.3%
Cn1cc(C(C)(O)CNC(=O)c2cc(Br)cn2C)cn1 (stereo not drawn) | 25.5%
Cc1cc2n(n1)CCN(c1nc(N(C)C)nc3c1CCNC3)C2 | 36.7%
Cc1ccc(S(=O)(=O)Nc2ccc(=O)n(C)c2)cc1 | 77.5%
Cn1cccc1C(=O)N1CC[C@H]2[C@H]1CCN2CC1CCOCC1 | 24.6%
CCCn1nc2c(cc1=O)CN(Cc1c(C)noc1C)CC2 | 27.3%
Cn1c(NCCN2CCCCCC2)c(C#N)c(=O)n(C)c1=O | 24.7%
COc1cccc(SCCCn2cnc3c(N)ncnc32)c1 | 4.08%
O=C1O[C@@H]2CN(Cc3ccncc3)C[C@@H]2N1CCCN1CCOCC1 | -6.67%
FC1(F)CCN(Cc2ccncc2)CC12CCN(c1cccnc1)C2 (stereo not drawn) | 19.1%
COCC(=O)N1CC[C@H]2N(C)CC[C@@]2(C(=O)Nc2ccccc2)CC1 | 15.4%

Structure (SMILES) | Percent Effect
COc1ccc(CNC(=O)Nc2ccc(=O)n(C)c2)cc1 | 114%
O=C1[C@@H]2CN(c3ncccc3Cl)C[C@]2(C(=O)O)CN1CC1CC1 | 3.28%
Nc1nc2c(s1)C(c1c(F)cccc1Cl)CC(=O)N2 (stereo not drawn) | 90%
Cc1ncsc1CN1C[C@@H]2COC[C@]2(CNC(=O)c2ccccc2)C1 | 20.5%
Cc1ccccc1NC(=O)N1CCN(C(=O)C2CC2)[C@@H]2CS(=O)(=O)C[C@@H]21 | 4.92%
Cn1ccc(CS(=O)(=O)Cc2cccc(F)c2)cc1=O | 18.8%
Cc1cc(CN2CC[C@H]3OCC[C@@]3(C(=O)NCc3ccco3)C2)no1 | 11.4%
O=C(NC1CC(F)(F)C1)[C@]12COC[C@H]1CN(Cc1ccccc1)C2 | 24%
CCCn1nc2c(cc1=O)CN(CCCS(N)(=O)=O)CC2 | 61.9%
COc1cccc(CNc2nc(C)cc(C)n2)c1OC | 21.9%
CN1CCCCC12CCN(c1nncs1)CC2 | 6.2%
O=C1NCCN1C1CCCN(Cc2coc(-c3ccc(F)cc3)n2)C1 (stereo not drawn) | 24.6%
Cc1cc(C(=O)N2C[C@@H]3COC[C@]3(COCc3cccnc3)C2)no1 | 12.6%
Cc1nccc(C2CN(Cc3ccc(-c4ccccc4C(=O)O)o3)C2)n1 | 12.7%
O=C(c1ccsc1)N1C[C@@H]2CCN(C(=O)c3cccc(F)c3)[C@@H]2C1 | 11.7%
CCN1C[C@H]2CCN(C(=O)Cc3cccc(OC)c3)CC[C@H]2S1(=O)=O | 19.2%
CCCn1cc(NC(=O)c2cccnc2O)ccc1=O | 17.1%
CNC(=O)NC(=O)CN1CCN(CC2CC2)c2ccccc21 | 31.2%
COc1ncc(-c2c(C#N)c(N)nc3c2CCc2[nH]ccc2-3)cn1 | 95.7%
c1ccc2c(c1)CCN(c1nc(-c3ccncc3)nc3c1CCNC3)C2 | 101%
